A word on the inhibition: it is the change of the read-out against control, counted positive when it falls.

About 240 (0.075%) of roughly 320,000 compounds were called active. The sample holds actives, similar compounds and a random draw of the others, so the mix is not that of the screen. Unmarked numbers belong to inactive results.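 The calls were made as follows: active = inhibition at or above 25%, using the most active replicate where run in duplicate; inactive = inhibition below 25%.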

Experimental findings from PubChem BioAssay AID2661 (Broad Institute, 2010) are described below.

This assay deals with Serine/threonine-protein kinase 33 (Homo sapiens) (UniProt Q9BYT3). Description: STK33 phosphorylation of MBP blockers – biochemical, ADP-Glo luminescence, homogeneous, cell-free, primary screen (AID 2661). Conditions: purified STK33, MBP phosphorylation, at 10 µM, hits give high values.
Sequence of Serine/threonine-protein kinase 33 (Homo sapiens) (Q9BYT3 whole entry, looked up): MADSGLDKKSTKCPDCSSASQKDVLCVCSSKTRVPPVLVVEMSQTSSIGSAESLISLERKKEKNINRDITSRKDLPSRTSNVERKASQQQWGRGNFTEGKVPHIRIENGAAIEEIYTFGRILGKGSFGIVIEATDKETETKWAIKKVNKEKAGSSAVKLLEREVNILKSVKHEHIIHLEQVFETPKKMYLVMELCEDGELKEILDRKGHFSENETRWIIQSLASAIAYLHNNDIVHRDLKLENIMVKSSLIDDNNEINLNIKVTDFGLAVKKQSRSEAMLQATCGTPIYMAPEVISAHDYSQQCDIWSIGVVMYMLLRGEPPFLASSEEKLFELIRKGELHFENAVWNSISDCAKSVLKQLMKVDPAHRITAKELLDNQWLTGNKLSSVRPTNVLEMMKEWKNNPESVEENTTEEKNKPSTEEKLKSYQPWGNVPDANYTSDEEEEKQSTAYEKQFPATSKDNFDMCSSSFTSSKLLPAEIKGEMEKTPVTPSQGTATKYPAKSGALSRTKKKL
As to `O=C(COC(=O)c1ccc(O)cc1O)c1ccc2c(c1)OCCO2`, the inhibition is 1.53%.
Take `COc1cc(OC)cc(-c2cc3ccc(F)cc3cn2)c1`: the inhibition was 1.46%.
The same measure for `Cc1ccc(S(=O)(=O)N2[C@@H](c3ccc(Br)cc3)C(C(=O)O)=C[C@H]2CC2CCCC2)cc1`: -2.01%; for `CN(CC(=O)NCCc1ccc(S(N)(=O)=O)cc1)CC(=O)Nc1ccc(F)c(F)c1F`: -2.4%; for `O=C1N=C(N2CCCC2)S/C1=C\c1cccc(Br)c1`: -0.704%.
The value for `CC1Cc2ccccc2N1S(=O)(=O)c1cccc(C(=O)OCC(=O)N2CCOCC2)c1` (centres undefined) was -1.13%; that for `O=C(Nc1ccccc1-c1nnn(CC(=O)N2CCN(c3ccccc3)CC2)n1)c1cccs1` was -0.118%; that for `COc1ccc(Br)cc1CN(C)C(=O)C1CC(=O)N(C2CCCC2)C1` (centres undefined) was -1.57%.
The same measure for `CC(Oc1ccc2c(-c3ccccc3)cc(=O)oc2c1)C(=O)NC(Cc1c[nH]c2ccccc12)C(=O)O` (centres undefined): -3%; for `COc1ccc(C2=Nn3c(nnc3-c3ccccc3OC)SC2)cc1OC1CCCC1`: 0.928%; for `CCOc1cc(/C=C2\SC(N3CCCC(C)C3)=NC2=O)ccc1O` (centres undefined): 26.4% (active).
Consider `COc1ccc(-c2c(C#Cc3ccsc3)c3cc(-c4ccc(CN5CCOCC5)cc4)ccc3n2C)cc1`, for which the inhibition was -0.0231%.
The value for `CC(C)NC(=O)Nc1cccc2c1O[C@H](CN(C)S(=O)(=O)c1cccs1)[C@@H](C)CN([C@H](C)CO)C2=O` was -0.082%.
The same measure for `C[C@H](CO)N1C[C@H](C)[C@H](CN(C)C(=O)Nc2ccc(C(F)(F)F)cc2)Oc2c(NC(=O)c3ccncc3)cccc2C1=O`: -1.64%; for `COc1ccc(-n2cnc3cc(C(=O)NC4CCCC4)ccc32)cc1`: -0.505%.
The same measure for `COc1cccc2sc3cc(NCC[C@@H]4CCCN4C)ccc3c(=O)c12`: 4.13%; for `C=CC[C@H](CC(=O)N(CCO)Cc1ccccc1)C(=O)N[C@@H](COC(=O)[C@@H](CC=C)Cc1ccc(F)cc1)Cc1ccccc1`: -2.76%.
`CC(C)CC1NC(=O)c2cc(Cl)ccc2-n2c1nc1ccccc1c2=O` (centres undefined): the inhibition was -0.406%.
The value for `C[C@H](CO)N1C[C@H](C)[C@@H](CN(C)C(=O)NC2CCCCC2)Oc2ccc(NC(=O)c3ccncc3)cc2C1=O` was 0.225%; that for `COC(=O)c1ccc(CNC(=O)c2ccc(S(=O)(=O)N3CCCCCC3)cc2)cc1` was -0.472%.
Regarding `O=C(COC(=O)c1ccc(F)cc1)NCC1COc2ccccc2O1` (centres undefined), the inhibition was -0.961%.
The same measure for `COc1cc(OC)cc(C(=O)NNC(=O)Cc2cccs2)c1`: -0.657%; for `CC(=O)C(CC(=O)N1CCCC1)C(=O)Nc1ccc(Cl)cc1` (centres undefined): -0.972%.
For `Cc1cccc(NC(=S)Nc2ccc3cn[nH]c3c2)c1`, the inhibition was 11.6%.
Regarding `O=C(CN1C(=O)NC2(CCCCCCC2)C1=O)NCc1ccc(F)cc1`, the inhibition was 0.305%.
The same measure for `O=[N+]([O-])c1ccc(N=Cc2c(O)ccc3ccccc23)cc1`: -0.767%; for `Oc1ccc(N=Cc2sc3ccccc3c2Cl)cc1`: 1.25%.
`NC(=O)Nc1ccc(C(=O)OCC(=O)NC2CCCc3ccccc32)cc1` (centres undefined): the inhibition was -0.0928%.
The same measure for `Cc1cc(C)nc(N/N=C/c2ccc([N+](=O)[O-])o2)n1`: 0.179%; for `Fc1ccc2cnc(-c3ccccc3)cc2c1`: -0.562%; for `COCC(C)n1c(SCC(=O)NC2CCCCC2C)nc2ccccc2c1=O` (centres undefined): 1.21%.
Regarding `OCCCNc1nccc(-c2cc(Nc3cccc(Cl)c3)ncn2)n1`, the inhibition was 5.41%.
The same measure for `C=CCC[C@H](Cc1ccc(F)cc1)C(=O)OC[C@@H](Cc1c[nH]c2ccccc12)NC(=O)[C@H](CC=C)CC(=O)N[C@H](CO)Cc1ccccc1`: -0.577%; for `COc1cc(/C=C/C(=O)OCC(=O)NCCCc2ccccc2)ccc1O`: -0.517%; for `Cc1ccccc1NC(=O)CSC(=O)c1ccccc1`: -0.158%.
The value for `O=C(Nc1nnc(-c2ccccc2)o1)c1cccc(S(=O)(=O)N2CCOCC2)c1` was -0.807%.
The same measure for `COc1ccc(-c2oc3ncn(Cc4ccco4)c(=N)c3c2-c2ccc(OC)cc2)cc1`: 0.0388%.
Consider `O=C1N[C@@H](c2ccccc2)COC(=O)[C@H](Cc2ccc(F)cc2)C/C=C\C[C@@H]1CC(=O)N(CCO)Cc1ccccc1`, for which the inhibition was 0.44%.
The same measure for `Cc1ccc(C(=O)Nc2ccccc2-c2ccccc2)cc1S(=O)(=O)Nc1ccccc1`: -1.82%; for `Cn1nnnc1SCC(=O)Nc1sccc1C(N)=O`: 0.459%.
The value for `O=C(COC(=O)c1cccnc1Cl)NC(=O)NC1CCCCC1` was -0.374%.
The same measure for `COc1cc(NC(=O)COC(=O)c2ccc([N+](=O)[O-])s2)cc(OC)c1OC`: -0.723%; for `O=C1CC2(CCCC2)C(=O)N1CN1CCN(S(=O)(=O)c2ccc(F)cc2F)CC1`: 0.0533%; for `CCn1c(/C=C/c2ccc([N+](=O)[O-])o2)nc2ccccc2c1=O`: 84.6% (active).
As to `CCCCCCSc1ccc([C@@H]2[C@H]3C(=O)N(CC)C(=O)[C@H]3[C@]3(C(=O)OC)CCCCN23)cc1`, the inhibition is 1.08%.
The same measure for `COc1ccc2[nH]c(C(=O)N/N=C/c3cc(OC)c(OC)c(OC)c3)cc2c1`: 2.65%; for `COc1ccc(CNc2nc(NCc3ccc(OC)cc3)c3ncn(C4CCCC4)c3n2)cc1`: -0.00506%; for `O=C(Nc1ccccc1-c1nc2ccccc2[nH]c1=O)c1cccs1`: 71.9% (active).
The same measure for `COc1cc(OC)cc(-c2sc3ccc(OC)cc3c2-c2ccc3cc[nH]c3c2)c1`: 1.63%.
The same measure for `Cc1ccc(C)c(S(=O)(=O)N2CCN(c3ncnc4sccc34)CC2)c1`: -3.05%; for `COc1cc(SC)ccc1C(=O)NNC(=O)C1COc2ccccc2O1` (centres undefined): -1.07%; for `COC(=O)[C@]1(CC(C)C)N[C@H](c2ccc(SC3CCCCC3)cc2)[C@@H]2C(=O)N(C)C(=O)[C@@H]21`: -0.318%.
As for `COc1cc(C=NNC(=O)c2cccnc2)ccc1OC(=O)c1ccccc1F`, the inhibition is -0.897%.
The same measure for `Cc1occc1C(=O)Nc1cccc(S(=O)(=O)N2CCOCC2)c1`: -0.0898%; for `Cc1ccc(S(=O)(=O)Nc2ccc(F)c(S(=O)(=O)N3CCOCC3)c2)cc1`: -2.74%; for `O=C(CSc1nc2ccccc2c(=O)n1-c1ccccc1F)N1CCOCC1`: -0.216%.
The same measure for `COc1cc(C(=O)NC2CCN(C)CC2)ccc1Nc1ncc2c(n1)N(C1CCC(O)CC1)CCC(=O)N2C` (centres undefined): 54.5% (active); for `Cc1ccc(C)c(NC(=O)COC(=O)c2nn(C)c(=O)c3ccccc23)c1`: 0.213%.
Take `O=C(CCc1ccc(S(=O)(=O)N2CCOCC2)cc1)OCC(=O)c1ccc(Br)cc1`: the inhibition is 2.88%.
Turning to `O=C(COC(=O)c1cc(S(=O)(=O)N2CCOCC2)ccc1F)NC1CC1`, the inhibition is -1.08%.
The same measure for `O=C(Nc1cccc(S(=O)(=O)NC2=NCCC2)c1)c1ccc(F)cc1F`: -1.19%.
On to `CC(OC(=O)c1c(F)cccc1F)C(=O)NCCC1=CCCCC1` (centres undefined), for which the inhibition is -0.382%.
The same measure for `Cc1ccc(S(=O)(=O)N2[C@@H](c3cccc4ccccc34)C(C(=O)O)=C[C@H]2C(C)(C)C)cc1`: -1.33%; for `C=CCC[C@@H](Cc1ccc(F)cc1)C(=O)O[C@H](CNC(=O)[C@H](CC=C)CC(=O)N(CCO)Cc1ccccc1)c1ccccc1`: -2.71%; for `O=C(CSc1nccn1-c1cccc(F)c1)NC1CCCC1`: 0.473%.
On to `CCOC(=O)COc1cc(OCC(=O)OCC)c2c(=O)cc(-c3ccccc3)oc2c1`, for which the inhibition is -0.944%.
As for `COc1ccc(N=Cc2c(O)[nH]c3ccccc23)cc1OC`, the inhibition was 52.5% (active).
The same measure for `Cc1ccsc1C(=O)NCCc1ccco1`: -0.976%; for `O=C(OCCN1C(=O)c2ccccc2C1=O)[C@@H]1CC(O)CN1S(=O)(=O)c1ccccc1[N+](=O)[O-]` (some centres undefined): -1.85%; for `C=CC[C@@H](CC(=O)N[C@H](CO)Cc1ccccc1)C(=O)N[C@H](C)COC(=O)[C@@H](CC=C)Cc1ccc(F)cc1`: -1.41%.
The value for `CNC[C@@H]1Oc2c(NS(C)(=O)=O)cccc2C(=O)N([C@@H](C)CO)C[C@H]1C` was -0.879%; that for `O=C(NNS(=O)(=O)c1c(F)cc(F)c(Cl)c1F)C12CC3CC(CC(C3)C1)C2` was 0.0785%; that for `CC(C#N)OC(=O)c1cccnc1SCC(=O)Nc1ccc2c(c1)OCO2` (centres undefined) was 0.605%.
The value for `COc1ccc(CCNC(=O)COC(=O)c2cnc(Cl)c(Cl)c2)cc1` was 0.375%; that for `CC1(c2ccccc2)NC(=O)N(CC(=O)N2CC(=O)Nc3ccccc32)C1=O` (centres undefined) was -2.96%; that for `Cn1cccc1C(=O)OCC(=O)NCCc1ccccc1` was -0.939%.
Consider `O=C(Cn1cc(C(F)(F)F)ccc1=O)Nc1ccc2c(c1)OCCO2`, for which the inhibition is -0.216%.
The value for `COc1cccc(NC(=O)COc2cccnc2[N+](=O)[O-])c1` was -0.0978%; that for `Cc1cccc(C(=O)OCC(=O)NC(C)C2CC3CCC2C3)c1O` (centres undefined) was -0.0496%; that for `CC(C)Cn1c(SCC(=O)Nc2ccc(Cl)cc2F)nc(O)cc1=O` was -0.953%.
Take `CCOC(=O)COc1cc(O)c2c(=O)cc(-c3ccccc3)oc2c1`: the inhibition is 1.27%.
The same measure for `CN(Cc1ccc(F)cc1)C(=O)CN1C(=O)c2ccccc2S1(=O)=O`: -1.27%.
The same measure for `O=C(Cn1cnc2c(OCc3ccccc3)ncnc21)NCc1nc2ccccc2[nH]1`: 0.0433%; for `Cc1noc(C)c1NC(=O)Nc1ccc2c(c1)C(=O)N([C@H](C)CO)C[C@H](C)[C@@H](CN(C)S(=O)(=O)c1cn(C)cn1)O2`: -0.91%.
